Hits are enriched below; roughly 21% of the tested compounds scored in any of these assays.
Giardia FBPA inh = qHTS Assay for Inhibitors of Fructose-1,6-bisphosphate Aldolase from Giardia Lamblia; A8B2U2; AID 2451, 2010; purified Giardia FBPA; Potency, µM (series often up to 59.6 µM), for the others: at the highest dose activity, negative = inhibition, usual class: inhibitors; 290,000 compounds, 0.71% hits; also: potency is read from the fitted curve at half-maximal effect; % is scaled to controls: 0 for no effect and ±100 for the full control effect; nearly all actives have a fitted effect of over 55% in size
Target sequence (A8B2U2 whole entry, looked up): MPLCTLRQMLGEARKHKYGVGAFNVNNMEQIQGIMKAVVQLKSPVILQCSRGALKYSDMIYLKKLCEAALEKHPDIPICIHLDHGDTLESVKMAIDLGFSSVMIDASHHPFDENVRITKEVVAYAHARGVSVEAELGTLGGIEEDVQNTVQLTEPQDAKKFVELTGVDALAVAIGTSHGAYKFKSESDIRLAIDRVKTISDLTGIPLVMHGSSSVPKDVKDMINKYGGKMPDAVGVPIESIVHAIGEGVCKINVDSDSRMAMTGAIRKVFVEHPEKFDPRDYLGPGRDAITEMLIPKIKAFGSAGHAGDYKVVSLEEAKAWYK
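40 nM FBPA preincubated 10 min at RT with compound (up to 57.5 uM final), then substrate plus GAPDH/TPI/NAD/arsenate coupling and diaphorase/resazurin added. Fluorescence read after 20 min at RT, 525/598 nm.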
Pf growth 96h = Primary qHTS for delayed death inhibitors of the malarial parasite plastid, 96 hour incubation | 320,000 compounds, 6.9% hits | Potency, µM (top dose mostly 28.7 µM), for the others: top-dose activity change, negative = inhibition, actives largely listed as inhibitors | P. falciparum luciferase reporter growth, 96 h; also: potency is read from the fitted curve at half-maximal effect; % is scaled to controls: 0 for no effect and ±100 for the full control effect
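Delayed-death screen, second-generation endpoint: infected erythrocytes, 2% hematocrit, 0.05% parasitemia final; 96 hours at 37 C, 5% CO2; luciferase detection reagent; luminescence decrease equals reduced growth.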
Cycloheximide cs = Cycloheximide Counterscreen for Small Molecule Inhibitors of Shiga Toxin; 300,000 compounds, 12% hits; cell reporter, cycloheximide protein synthesis inhibition counterscreen; AID 2314, 2010; max response, %; in the data active = max response mostly above about 13%, no sharp cut-off; inactive = mostly below about 14%; also: read at 38.3 µM for the half of the compounds with a filed dose; 0% is about no effect
Pf growth 48h = Primary qHTS for delayed death inhibitors of the malarial parasite plastid, 48 hour incubation | P. falciparum luciferase growth in erythrocytes, 48 h | Potency, µM (series often up to 28.7 µM), inactives show at the highest dose activity change, negative = inhibition, most hits filed as inhibitors | AID 504832, 2011 | 310,000 compounds, 5.9% hits; also: potency is read from the fitted curve at half-maximal effect; % is scaled to controls: 0 for no effect and ±100 for the full control effect
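A one-generation exposure of luciferase-tagged malaria parasites in RPMI 1640/Albumax erythrocyte culture, 37 C and 5% CO2. Inhibition is inferred from decreased luminescence after adding detection reagent.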
NS1 function inh = qHTS Assay for Inhibitors of Influenza NS1 Protein Function | 270,000 compounds, 0.4% hits | Potency, µM (top dose mostly 46.1 µM), inactives show top-dose activity, positive = more growth; calls by dose curve; also: potency is read from the fitted curve at half-maximal effect; actives are rising curves; nearly all actives have a fitted effect of over 50% in size
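Growth recovery, yeast-based: influenza A NS1 expressed in S. cerevisiae causes slow growth, and suppressors are detected by OD600. The parent strain without NS1 is used as positive control.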
Shiga inhibitor = A qHTS for Small Molecule Inhibitors of Shiga Toxin; Vero cells, Shiga toxin protein synthesis inhibition reporter; inhibition, % at 38.7 µM; 290,000 compounds, 9.2% hits; in the data active = inhibition mostly above about 28%, no sharp cut-off; inactive = mostly below about 43%; also: 0% is about no effect
The depositor's hits bear a star; ? = inconclusive; nt = not tested or not shown; + = active, no number; [ ] = another dose, or the depositor's remark. Unless noted, calls follow the shape of the dose curve; as a rule, active = well fitted curve in the direction sought with a large enough effect; inconclusive = small, poorly fitted or top-dose-only effect, or another doubt; inactive = no such curve, though single readings can be large; an effect the other way counts as inactive or inconclusive.

SMILES | Giardia FBPA inh | Pf growth 96h | Cycloheximide cs | Pf growth 48h | NS1 function inh | Shiga inhibitor
C=CCNc1ncnc2c1cnn2-c1cccc(C)c1 | -19% | 0% | 34* | 175% | -128% | +
CCN(CC)CCCNC(=O)c1cc2c(=O)n(C)c3ccccc3c2n1C | -9% | 10µM* | -3 | nt | 4% | 3
CC(C)c1ccc(C(=O)N2CCN(c3cnn(C)c(=O)c3Cl)CC2)cc1 | 1% | -60% | 5 | -7% | -3% | 12
COC(=O)CC1C(=O)NCCN1C(=O)c1ccc2oc(C(C)C)nc2c1 (configuration not stated) | 3% | 15µM* | 9 | 7% | -5% | 15
CCOc1ccccc1NC(=O)CCS(=O)(=O)c1ccc(Br)cc1 | 2% | 30% | 6 | -2% | -1% | 27
COc1ccc(OC)c(/C=N/NC(=O)c2ccc(=O)[nH]n2)c1 | 3% | ? | -2 | 11% | 20% | -4
C/C(=N\OCC(=O)Nc1ccccc1C(C)(C)C)c1ccc2c(c1)OCCO2 | 0% | ? | -1 | 9.3µM* | -16% | -4
COc1ccc(NC(=O)CSc2nc(N)c3cc4c(nc3n2)CCCC4)cc1 | 4% | 52% | 47* | 63% | ? | 61*
O=C(N/N=C/c1ccc(O)c(O)c1)c1cccc(S(=O)(=O)N2CCCCC2)c1 | -17% | -17% | 1 | -23% | nt | 14
Cc1c(C)c2ccc(OC(C)C(=O)NC3CCN(Cc4ccccc4)CC3)cc2oc1=O (configuration not stated) | nt | ? | -1 | ? | -4% | 2
COc1ccc(/C=N/NC(=O)c2ccccc2O)cc1Cn1nnc2ccccc21 | 6% | 8% | 22* | -11% | -14% | 50*
CS(=O)(=O)c1cnc(-c2ccccc2)nc1Oc1ccc(Cl)cc1 | -5% | 20% | 7 | 1% | 12% | -1
COCCn1c(SCC(=O)Nc2cccc(OC)c2)nnc1-c1ccc(Cl)cc1 | -1% | nt | -2 | -20% | -3% | -8
O=C(N/N=C/c1cc([N+](=O)[O-])ccc1O)c1ccncc1 | 14% | ? | -2 | 8.3µM* | -11% | -6
COc1cc(NC(=O)c2cnc(N)o2)cc(C(=O)Nc2cccc(C(F)(F)F)c2)c1 | 0% | 13µM* | -3 | 10µM* | ? | -4
COc1cc(OC)cc(C(=O)NNc2nc3cc4c(cc3s2)OCO4)c1 | -12% | -1% | -1 | 14% | -11% | -6
Cn1c2ccccc2c2cc(C(=O)NNC(=O)CCl)sc21 | -4% | 9.3µM* | 7 | ? | nt | -7
COC(=O)C1CCN(S(=O)(=O)CCNC(=O)c2ccc3c(c2)OCO3)CC1 | nt | 28% | nt | 32% | nt | nt
Cc1cccc(C(=O)O/N=C(\N)c2ccc(Br)cc2)c1 | 4% | ? | 56* | nt | -41% | 63
O=C(Nc1ccc(Cl)c(S(=O)(=O)N2CCOCC2)c1)c1ccc(OCC2CCCO2)cc1 (configuration not stated) | -8% | 4.1µM* | 25 | 12µM* | nt | 2
Cc1ccc(SCC(=O)c2c(C)nc3ccccn23)cc1 | -1% | 87% | 31* | 72% | nt | 62*
COCCOC(=O)C1=C(C)OC(N)=C(C#N)C1c1ccc2c(c1)OCO2 (configuration not stated) | -9% | nt | 6 | -12% | 2% | -8
C[n+]1ccc(/C=C/c2ccccc2O)c2ccccc21 | -17% | ? | -2 | 10µM* | nt | -6
CCN=C1S/C(=C\c2ccc(OC)c(OCC)c2)C(=O)N1CC | -2% | 0% | -2 | -11% | 6% | -16
CCOC(=O)c1sc(NC(=O)c2ccc(C)o2)nc1C | -2% | 54% | 28* | nt | -48% | 43*
SMILES | Giardia FBPA inh | Pf growth 96h | Cycloheximide cs | Pf growth 48h | NS1 function inh | Shiga inhibitor
COc1cccc(C(C(=O)NC(C)(C)C)N(CCc2ccccc2)C(=O)CCC(=O)Nc2cc(C)on2)c1OC (configuration not stated) | -3% | -30% | 1 | ? | 2% | -10
N#Cc1ccc[n+](CC(=O)c2ccc(NC(=O)c3ccccc3)cc2)c1 | -10% | 9% | 14 | ? | 10% | 32*
COc1ccc(NC(=O)N(CCN2CCCC2)Cc2cc3cc(OC)c(OC)cc3[nH]c2=O)cc1 | -7% | ? | 1 | 9.3µM* | 0% | 4
COc1cc(C(=O)N/C(=C\c2cn(C)c3ccccc23)C(=O)NCCCn2ccnc2)cc(OC)c1OC | -10% | ? | -3 | -16% | -1% | 3
CCN(CC(=O)Nc1ccc2c(c1)OCCO2)S(=O)(=O)c1ccccc1 | 24% | -6% | 24* | 41% | -5% | 37*
COC(=O)c1sccc1NC(=O)CSc1cccc(Cl)c1Cl | -12% | 9% | 12* | 2% | -21% | 27
CCCOc1ccc(C(=O)NCC(c2ccco2)N(C)C)cc1 (configuration not stated) | 2% | ? | 16* | 3% | -5% | 21
CCOC(=O)Nc1ccc2c(c1)N(C(=O)CCN1CCN3CCCC3C1)c1ccccc1CC2 (configuration not stated) | -11% | 15µM* | -5 | -28% | -11% | -10
CC(COc1ccc(C(C)C)cc1)NC(=O)c1ccc(Br)o1 (configuration not stated) | nt | ? | -1 | -14% | -53% | -5
CCc1cc(C(=O)N/N=C/c2ccc(OC)cc2)c2ccccc2n1 | 0% | -6% | -2 | 0% | -1% | -3
NC1=NC([S][Hg][c]2ccc(N)cc2)c2ncn([C@@H]3O[C@H](CO)[C@@H](O)[C@@H]3O)c2N1 (some centres not stated) | nt | nt | nt | nt | -31% | nt
Cc1nn(-c2ccccc2)c(Cl)c1/C=N/NC(=O)c1ccc(CNc2ccccc2)o1 | -5% | ? | 25* | ? | 14% | 44*
COc1cccc(NC2=NCCCCC2)c1 | -2% | -2% | -2 | -2% | 3% | -5
FC(F)(F)c1cccc(NC(=S)N2CCCCCC2)c1 | -19% | ? | 5 | 8% | nt | 19
O=C(N/N=C1/CC2C=CCC12)c1cccs1 (configuration not stated) | -8% | 26% | 42* | 102% | -10% | 80*
CCOC(=O)c1cccc(NC(=O)CSc2nnc(-c3ccoc3C)n2CCOC)c1 | 8% | 1.2µM* | 9.2* | 0% | -5% | 9
N#C/C(=C/c1ccc(-c2ccc(S(N)(=O)=O)cc2)o1)c1nc2ccccc2s1 | 4% | 36% | -2 | -17% | 15% | -3
COC(=O)c1ccc(NC(=O)Nc2ccc(F)cc2)cc1 | -3% | ? | 26* | ? | -117% | 107*
COc1ccc(-n2cnc3cc(C(=O)N4CCOCC4)ccc32)cc1 | -1% | 7% | 56* | 7% | -5% | 45*
Cc1ccc(Cn2c(O)c(N=NC(=S)Nc3ccccc3F)c3ccccc32)cc1 | 2% | 12% | -1 | ? | nt | 8
Cn1c2c(c(O)c(-c3ccccc3)c1=O)C(=O)CC(C)(C)C2 | 3% | ? | -2 | ? | 10% | 12
CC(=O)O[C@@H](C)C#C[Si](C)(C)c1ccccc1 | 3% | nt | nt | nt | nt | nt
Cc1cc2c3c(c1)C1(C(=O)N3C(C)(C)CC2C)C(C#N)=C(N)Oc2n[nH]c(C)c21 (configuration not stated) | 6% | nt | -1 | 12µM* | -4% | -4
Cc1cc(C(=O)OC(C)C(=O)N2CCc3ccccc32)ccc1[N+](=O)[O-] (configuration not stated) | nt | 12% | nt | -13% | nt | nt
